# Measured values as given in PubChem BioAssay (NCI).
# Compounds without any hit were thinned out: in the full panel of roughly 83,000, 20% have a hit.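 Values shown are percent growth following 48 h exposure of cells in 96-well plates to a single concentration of compound; below 10 was considered active.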 Values without a mark were called inactive. Activity calls are given as the source filed them.
# Key:
# Experiment in all cases: NCI-60 one-dose screen, 48 h (100 = growth as untreated, 0 = no growth, -100 = all killed)
# Details in all cases: 10 µM
# SR leukemia = test system: SR leukemia
# OVCAR-8 ovarian = test system: OVCAR-8 ovarian
# OVCAR-5 ovarian = test system: OVCAR-5 ovarian
# OVCAR-4 ovarian = test system: OVCAR-4 ovarian
# SK-OV-3 ovarian = test system: SK-OV-3 ovarian
# IGROV1 ovarian = test system: IGROV1 ovarian
# OVCAR-3 ovarian = test system: OVCAR-3 ovarian
# HS 578T breast = test system: HS 578T breast
# NCI/ADR-RES ovarian = test system: NCI/ADR-RES ovarian
Structure (SMILES),growth (SR leukemia),growth (OVCAR-8 ovarian),growth (OVCAR-5 ovarian) [%],growth (OVCAR-4 ovarian),growth (SK-OV-3 ovarian),growth (IGROV1 ovarian),growth (OVCAR-3 ovarian),growth (HS 578T breast),growth (NCI/ADR-RES ovarian)
Clc1nc2ccccc2cc1Cn1nnc(Cc2ccccc2)n1,37%,71.6%,104,29.7%,57.4%,50.9%,59.5%,76.6%,52.1%
COc1ccc(-c2nn(-c3cccc(Cl)c3)cc2-c2nc(N)[nH]c(=O)c2C#N)cc1,19.3%,96.4%,94.3,85.7%,90%,61%,106%,76.6%,66.3%
O=c1cn[nH]c2ccc(Br)cc12,89.4%,98.8%,108,109%,98.6%,102%,105%,99.4%,105%
COc1ccc(-c2nn(-c3cccc(Cl)c3)cc2-c2c(C#N)c(=O)n3[nH]c(-c4ccc(C)cc4)nc3c2C#N)cc1,1.64% (active),14.3%,87,57.1%,55.7%,38.5%,97%,43.4%,51.2%
COc1ccc([C@H]2[C@H](C(=O)Nc3cccnc3)c3ccccc3C(=O)N2c2ccccc2)cc1,46.3%,96.1%,114,98.2%,96.4%,81.4%,100%,71%,97%
Nc1nc(-c2cccnc2)nc2c1sc(=S)n2-c1ccccc1,113%,101%,125,128%,103%,98.1%,114%,91.4%,93.1%
COc1ccc(-c2nn(-c3cccc(Cl)c3)cc2/C=C2\NC(=S)N(c3ccc(Cl)cc3)C2=O)cc1,-69.6% (active),21.9%,53.7,-62.1% (active),-47.8% (active),-16.2% (active),0.69% (active),25.8%,7.34% (active)
Cc1ccc(-n2c(C)nn3c(=O)c4c5c(sc4nc23)CN(C)CC5)cc1,104%,103%,98.8,102%,95.1%,101%,96.7%,107%,101%
COc1ccc(C(=O)c2ccccc2CN2C(=O)c3ccccc3C2=O)cc1,91.8%,97%,109,105%,109%,101%,105%,105%,95.5%
COc1ccc(-c2cc(-c3ccc(Cl)cc3)nc(SCCCC(=O)NO)n2)cc1,22.8%,8.07% (active),24.5,18.2%,5.99% (active),2.96% (active),-1.93% (active),37.9%,-33.6% (active)
Cc1cc(NC(=O)c2ccc(C)c(Nc3nccc(-c4cccnc4)n3)c2)cc(-n2cnc(C)c2)c1,-22.3% (active),61.3%,46,-28.7% (active),27.6%,32.3%,-7.87% (active),5.73% (active),59.1%
COc1ccc(-c2cc(-c3ccccc3)nc(SCCCC(=O)NO)n2)cc1,12.3%,6.59% (active),17,13.5%,-20.5% (active),-32.6% (active),-22.8% (active),13.8%,-40.5% (active)
CC(C)(C)OC(=O)N1CCc2c(sc3ncnc(N/N=C/c4ccccc4Br)c23)C1,39.4%,71.6%,78.3,72.9%,114%,68.6%,62.9%,98.7%,71.6%
Cc1c2c[n+](C(C)C)ccc2c(C)c2c1[nH]c1ccccc12,20.8%,15.9%,55.7,13.8%,-1.05% (active),41.2%,9.41% (active),22.8%,97.9%
Cc1ccc(C(=O)/C=C/c2ccccc2)s1,88.3%,111%,110,133%,130%,79.4%,89.6%,106%,113%
CC1=CC2C(C(O)CC3(C)C2CC(C)C32OCOC23COCO3)C2(C)C/C(=C/O)C(=O)C=C12 (stereo not given),-38.8% (active),43.8%,63.2,35.8%,48.5%,70.9%,10.8%,83.4%,17.3%
Cc1cn(-c2cccc(NC(=O)c3ccc(C)c(Nc4nccc(-c5cccnc5)n4)c3)c2)cn1,1.26% (active),0.284% (active),41.3,-58.1% (active),-54.2% (active),-11.7% (active),-33.7% (active),-8.85% (active),7.25% (active)
COc1cc2c3c(n(C4CCN(C)CC4)c(=O)c2cc1OC)-c1cc2c(cc1C3=O)OCO2,7.92% (active),19.4%,138,84.9%,48.7%,66.9%,-72% (active),109%,64%
COc1ccc(-c2nn(-c3cccc(Cl)c3)cc2-c2c(C#N)c(=O)n3[nH]c(-c4ccccc4)nc3c2C#N)cc1,71.2%,110%,106,97.3%,102%,108%,109%,101%,93%
CCc1ccc(C2=NN(c3ccc(S(C)(=O)=O)cc3)C(=O)CC2)cc1,4.42% (active),39.1%,48.7,76.2%,28.7%,37.4%,-13.6% (active),-0.675% (active),6.7% (active)
COc1ccc(C(=O)CSc2nc(-c3cc(OC)ccc3OC)cc(-c3ccc(OC)cc3)c2C#N)cc1,90.1%,105%,85.8,98.1%,87.1%,102%,97%,103%,45.1%
N#CC1=CC2CN(Cc3ccccc3)C1C1C(=O)N(c3ccccc3)C(=O)C21 (stereo not given),93.4%,98.2%,101,93.2%,97%,103%,111%,101%,91.6%
CCCN(CCC)C(=O)[C@H](CC)[C@@H]1CC[C@@H](C)[C@@H]([C@H](C)[C@@H](O)[C@@H](C)C(=O)[C@H](CC)C2O[C@]3(C=C[C@@H](O)[C@]4(CC[C@@](C)([C@H]5CC[C@](O)(CC)[C@H](C)O5)O4)O3)[C@H](C)C[C@@H]2C)O1 (stereo not given in full),15.2%,15%,,7.28% (active),3.96% (active),17.1%,2.11% (active),11.7%,-11.2% (active)
CC[C@@H](C(=O)[C@H](C)[C@H](O)[C@@H](C)[C@H]1O[C@H]([C@@H](CC)C(=O)N(CC)CC)CC[C@H]1C)C1O[C@]2(C=C[C@@H](O)[C@]3(CC[C@@](C)([C@H]4CC[C@](O)(CC)[C@H](C)O4)O3)O2)[C@H](C)C[C@@H]1C (stereo not given in full),55.5%,25.4%,32,,20.8%,19.8%,14.3%,24.1%,5.44% (active)
CCn1c(CSc2nc3ccccc3c(=O)n2CCc2ccccc2)n[nH]c1=S,73.1%,89.7%,91.9,85.6%,97.9%,93.4%,,91%,73.7%
CN1CCc2c(sc3nc4n(-c5ccc(Cl)cc5)c(=O)[nH]n4c(=O)c23)C1,97.6%,93%,115,,96.8%,91.4%,106%,121%,99%
CCNc1nc(C(F)(F)F)nc2c1sc(=S)n2-c1ccccc1,83.5%,96.1%,112,,102%,102%,,107%,92.9%
COCCn1cc(-c2nc(-c3cccnc3)cs2)c2cc(F)ccc21,63.5%,,92.7,95.6%,7.36% (active),110%,94.1%,98.6%,86%
